# Laboratory results published in PubChem BioAssay (EPA / NIEHS).
# Some compounds were tested as several samples or in several runs, with calls that do not always agree. Calls of active or inactive are those of the source. How the source made its calls: active means hit-call score of the fitted dose curve at least 0.9, where 1 is the maximum; inactive means score below 0.9.
# Tests used:
# [1] = read-out: TIMP metallopeptidase inhibitor 1 (TIMP1), TIMP1 (gene 7076); assay: BSK_hDFCGF_TIMP1: BioMAP Diversity Plus: hDFCGF Assay for TIMP metallopeptidase inhibitor 1 (TIMP1) Biomarker Activity (AID 2283062); conditions: primary human foreskin fibroblasts; actives raise or lower the signal
# Outline: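 ELISA readout of TIMP-1 from human dermal foreskin fibroblast cultures 24 h post-dosing. Curves were fitted in both directions against DMSO baseline, with SRB total-protein staining in parallel cultures as a cytotoxicity check.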
# [2] = read-out: Monokine induced gamma interferon (MIG), CXCL9 (gene 4283); assay: BSK_hDFCGF_MIG: BioMAP Diversity Plus: hDFCGF Assay for Monokine induced gamma interferon (MIG) Biomarker Activity (AID 2283063); conditions: primary human foreskin fibroblasts; actives raise or lower the signal
# Outline: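 Fibroblasts (human foreskin, primary) dosed, 24 h, MIG by ELISA; fit bidirectional vs DMSO.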
# [3] = read-out: Matrix Metallopeptidase 1 (MMP1), MMP1 (gene 4312); assay: BSK_hDFCGF_MMP1: BioMAP Diversity Plus: hDFCGF Assay for Matrix Metallopeptidase 1 (MMP1) Biomarker Activity (AID 2283064); conditions: primary human foreskin fibroblasts; actives raise or lower the signal
# Outline: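 MMP1 levels quantified by ELISA 24 h after dosing human dermal fibroblast cultures, with parallel SRB total-protein staining for overt cytotoxicity. Data fitted in both directions against DMSO baseline.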
# [4] = read-out: Vascular cell adhesion molecule 1 (VCAM1), VCAM1 (gene 7412); assay: BSK_hDFCGF_VCAM1: BioMAP Diversity Plus: hDFCGF Assay for Vascular cell adhesion molecule 1 (VCAM1) Biomarker Activity (AID 2283065); conditions: primary human foreskin fibroblasts; actives raise or lower the signal;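 on AC50: VCAM-1 protein level quantified by ELISA after 24 h chemical exposure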
# Outline: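 ELISA read-out of VCAM-1 on human skin fibroblasts, 24 h post-dose; gain or loss of signal fitted bidirectionally against DMSO baseline.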
# [5] = read-out: Plasminogen activator inhibitor-1 (PAI1), SERPINE1 (gene 5054); assay: BSK_hDFCGF_PAI1: BioMAP Diversity Plus: hDFCGF Assay for Plasminogen activator inhibitor-1 (PAI1) Biomarker Activity (AID 2283066); conditions: primary human foreskin fibroblasts; actives raise or lower the signal
# Outline: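 Fibroblasts from human foreskin were treated with test chemical. After 24 h, PAI-1 was measured by ELISA. Activity was fitted in both directions relative to DMSO.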
# [6] = read-out: Interferon-gamma inducible Protein 10 (IP10), CXCL10 (gene 3627); assay: BSK_KF3CT_IP10: BioMAP Diversity Plus: KF3CT Assay for Interferon-gamma inducible Protein 10 (IP10) Biomarker Activity (AID 2283068); conditions: primary human keratinocytes with fibroblasts; actives raise or lower the signal
# Outline: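 In a primary skin co-culture of keratinocytes and fibroblasts, IP-10 is quantified by ELISA at 24 h after dosing. SRB staining of parallel wells monitors overt toxicity. Curves are fitted both directions against DMSO.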
# [7] = BSK_KF3CT_SRB: Viability Assessment in the BioMAP Diversity Plus: KF3CT Assay (AID 2283069); conditions: primary human keratinocytes with fibroblasts;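 further: total protein by sulforhodamine B staining as a cytotoxicity measure; read 24 h after compound addition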
# Outline: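 Cytotoxicity was gauged by SRB staining (0.1% SRB, 10% TCA fixation, 560 nm) of parallel cultures at 24 h. The cells were primary human skin keratinocytes co-cultured with fibroblasts, and activity was fitted in both directions against DMSO.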
# [8] = read-out: Interleukin-1 alpha (IL1a), IL1A (gene 3552); assay: BSK_KF3CT_IL1a: BioMAP Diversity Plus: KF3CT Assay for Interleukin-1 alpha (IL1a) Biomarker Activity (AID 2283070); conditions: primary human keratinocytes with fibroblasts; actives raise or lower the signal
# Outline: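 IL-1a was detected by ELISA 24 h after chemical treatment of a co-culture of human skin keratinocytes and foreskin fibroblasts. Gain or loss of signal was fitted against the DMSO baseline.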
# [9] = read-out: TIMP metallopeptidase inhibitor 2 (TIMP2), TIMP2 (gene 7077); assay: BSK_KF3CT_TIMP2: BioMAP Diversity Plus: KF3CT Assay for TIMP metallopeptidase inhibitor 2 (TIMP2) Biomarker Activity (AID 2283071); conditions: primary human keratinocytes with fibroblasts; actives raise or lower the signal
# Outline: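 Chemicals were dosed onto human skin primary co-cultures of keratinocytes and foreskin fibroblasts, and TIMP-2 was measured by ELISA after 24 hours. Activity in either direction was fitted relative to DMSO.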
# [10] = read-out: Transforming growth factor beta 1 (TGFb1), TGFB1 (gene 7040); assay: BSK_KF3CT_TGFb1: BioMAP Diversity Plus: KF3CT Assay for Transforming growth factor beta 1 (TGFb1) Biomarker Activity (AID 2283072); conditions: primary human keratinocytes with fibroblasts; actives raise or lower the signal
# Outline: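 KF3CT co-culture (keratinocytes + fibroblasts), 24 h exposure → TGF-b1 ELISA → bidirectional fit, DMSO = baseline. Parallel SRB total-protein staining (0.1% SRB, 10% TCA fixation, 560 nm) for cytotoxicity.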
# [11] = read-out: C-C motif chemokine 2 (Homo sapiens) (UniProt P13500); assay: BSK_KF3CT_MCP1: BioMAP Diversity Plus: KF3CT Assay for Monocyte Chemoattractant Protein 1 (MCP1/CCL2) Biomarker Activity (AID 2283073); conditions: primary human keratinocytes with fibroblasts; actives raise or lower the signal
# Outline: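 KF3CT skin co-culture (keratinocytes/foreskin fibroblasts), 24 h post-dose; MCP-1 by ELISA; gain/loss of signal fit bidirectionally vs DMSO baseline.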
# [12] = read-out: urokinase plasminogen activator (uPA), PLAU (gene 5328); assay: BSK_KF3CT_uPA: BioMAP Diversity Plus: KF3CT Assay for urokinase plasminogen activator (uPA) Biomarker Activity (AID 2283075); conditions: primary human keratinocytes with fibroblasts; actives raise or lower the signal
# Outline: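 ELISA read-out of uPA 24 h after dosing human skin keratinocytes co-cultured with foreskin fibroblasts. Signal change fitted both ways relative to DMSO; sulforhodamine B on parallel cultures marks overt cytotoxicity.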
# CD40, CD40 (gene 958) = assay: BSK_LPS_CD40: BioMAP Diversity Plus: LPS Assay for CD40 Biomarker Activity (AID 2283076); conditions: primary human HUVEC with PBMC; actives raise or lower the signal
# Outline: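 ELISA readout of CD40 in HUVEC/PBMC co-culture (BSK_LPS system), 24 h post-dosing; bidirectional curve fit, DMSO baseline; parallel SRB total-protein staining for cytotoxicity.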
# [13] = read-out: E-selectin (Homo sapiens) (UniProt P16581); assay: BSK_LPS_Eselectin: BioMAP Diversity Plus: LPS Assay for Eselectin Biomarker Activity (AID 2283077); conditions: primary human HUVEC with PBMC; actives raise or lower the signal
# Outline: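 ELISA readout of E-selectin, 24 h post-dose, HUVEC + PBMC co-culture (LPS system). Gain or loss of signal vs DMSO baseline, bidirectional fit.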
# [14] = read-out: Interleukin-8 (IL8), CXCL8 (gene 3576); assay: BSK_LPS_IL8: BioMAP Diversity Plus: LPS Assay for Interleukin-8 (IL8) Biomarker Activity (AID 2283078); conditions: primary human HUVEC with PBMC; actives raise or lower the signal
# Outline: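 HUVEC + PBMC co-culture, LPS-activated; test chemicals dosed, IL-8 read by ELISA at 24 h. Bidirectional curve fit vs DMSO baseline (gain or loss of signal).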
# [15] = BSK_LPS_SRB: Viability Assessment in the BioMAP Diversity Plus: LPS Assay (AID 2283079); conditions: primary human HUVEC with PBMC;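 further: total protein by sulforhodamine B absorbance as a cytotoxicity measure; measured one day after compound addition; fitted in both directions against DMSO so loss or gain of signal counts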
# Outline: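 HUVEC + PBMC co-culture, LPS-stimulated; compound 24 h. 10% TCA fix, 0.1% SRB stain, A560. Bidirectional fit vs DMSO.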
# [16] = read-out: Interleukin-1 alpha (IL1a), IL1A (gene 3552); assay: BSK_LPS_IL1a: BioMAP Diversity Plus: LPS Assay for Interleukin-1 alpha (IL1a) Biomarker Activity (AID 2283080); conditions: primary human HUVEC with PBMC; actives raise or lower the signal
# Outline: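 HUVEC/PBMC co-culture, LPS system; 24 h after dosing; IL-1a by ELISA; gain or loss of signal fitted bidirectionally vs DMSO baseline.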
# [17] = read-out: Monocyte Chemoattractant Protein-1 (MCP1), CCL2 (gene 6347); assay: BSK_LPS_MCP1: BioMAP Diversity Plus: LPS Assay for Monocyte Chemoattractant Protein-1 (MCP1) Biomarker Activity (AID 2283081); conditions: primary human HUVEC with PBMC; actives raise or lower the signal;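 on AC50: secreted MCP-1 protein quantified by ELISA in culture supernatant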
# Outline: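 ELISA read-out of MCP-1 after 24 h chemical dosing of a human umbilical vein endothelial cell/peripheral blood mononuclear cell co-culture stimulated with LPS. Gain or loss of signal fitted relative to DMSO controls.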
# [18] = read-out: Intercellular Adhesion Molecule 1 (ICAM1), ICAM1 (gene 3383); assay: BSK_KF3CT_ICAM1: BioMAP Diversity Plus: KF3CT Assay for Intercellular Adhesion Molecule 1 (ICAM1) Biomarker Activity (AID 2283067); conditions: primary human keratinocytes with fibroblasts; actives raise or lower the signal
# Outline: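 ELISA readout of ICAM-1; KF3CT human skin co-culture (keratinocytes + foreskin fibroblasts), 24 h post-dose; gain/loss fit vs DMSO baseline.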
# [19] = read-out: Matrix Metallopeptidase 9 (MMP9), MMP9 (gene 4318); assay: BSK_KF3CT_MMP9: BioMAP Diversity Plus: KF3CT Assay for Matrix Metallopeptidase 9 (MMP9) Biomarker Activity (AID 2283074); conditions: primary human keratinocytes with fibroblasts; actives raise or lower the signal
# Outline: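 MMP-9 quantified by ELISA after 24 h chemical treatment of primary human skin keratinocyte/fibroblast co-cultures; gain or loss fitted against DMSO, with parallel SRB staining (0.1% SRB, 560 nm) for overt cytotoxicity.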
# Sequence of E-selectin (Homo sapiens) (P16581 whole entry, looked up): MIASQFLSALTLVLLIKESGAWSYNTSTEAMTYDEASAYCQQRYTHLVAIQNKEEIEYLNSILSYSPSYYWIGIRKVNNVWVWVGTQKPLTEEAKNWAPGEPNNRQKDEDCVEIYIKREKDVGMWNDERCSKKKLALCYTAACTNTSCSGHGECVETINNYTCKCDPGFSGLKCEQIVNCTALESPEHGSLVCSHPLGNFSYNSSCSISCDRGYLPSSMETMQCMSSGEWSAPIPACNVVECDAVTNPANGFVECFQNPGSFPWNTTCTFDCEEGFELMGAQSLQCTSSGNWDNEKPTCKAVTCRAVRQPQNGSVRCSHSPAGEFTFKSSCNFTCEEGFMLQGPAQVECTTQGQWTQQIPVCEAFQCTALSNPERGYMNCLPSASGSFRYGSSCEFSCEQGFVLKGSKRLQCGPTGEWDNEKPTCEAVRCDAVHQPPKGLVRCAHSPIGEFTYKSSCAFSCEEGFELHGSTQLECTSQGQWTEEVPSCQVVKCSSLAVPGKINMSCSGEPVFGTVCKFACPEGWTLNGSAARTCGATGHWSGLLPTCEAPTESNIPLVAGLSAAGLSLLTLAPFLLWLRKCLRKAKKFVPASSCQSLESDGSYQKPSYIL
smiles,measurement,setting,value
O=C(NCc1ncc(C(F)(F)F)cc1Cl)c1c(Cl)cccc1Cl,outcome,[1],inactive
same,outcome,[2],inactive
same,outcome,[3],inactive
same,outcome,[4],inactive
same,outcome,[5],inactive
same,outcome,[6],inactive
same,outcome,[7],inactive
same,outcome,[8],inactive
same,outcome,[9],inactive
same,outcome,[10],inactive
same,outcome,[11],inactive
same,outcome,[12],inactive
same,outcome,"CD40, CD40 (gene 958)",inactive
same,outcome,[13],inactive
same,outcome,[14],inactive
same,outcome,[15],inactive
same,outcome,[16],inactive
same,outcome,[17],inactive
C=COC(=O)C(C)(C)CCCCCC,AC50,[1],28.5 µM (active)
same,AC50,[2],35 µM (active)
same,AC50,[3],3.97 µM (active)
same,AC50,[4],30.2 µM (active)
same,AC50,[5],30.3 µM (active)
same,AC50,[18],37.2 µM (active)
same,AC50,[6],34.7 µM (active)
same,AC50,[7],34.4 µM (active)
same,AC50,[8],30.9 µM (active)
same,AC50,[9],27.6 µM (active)
same,outcome,[10],inactive
same,AC50,[11],25.9 µM (active)
same,AC50,"CD40, CD40 (gene 958)",31.7 µM (active)
same,AC50,[13],30.6 µM (active)
same,AC50,[14],33.1 µM (active)
same,AC50,[15],34.6 µM (active)
same,AC50,[16],33.6 µM (active)
same,AC50,[17],31 µM (active)
Oc1cc2ccccc2cc1O,outcome,[1],inactive
same,outcome,[2],inactive
same,outcome,[3],inactive
same,outcome,[4],inactive
same,outcome,[5],inactive
same,outcome,[6],inactive
same,outcome,[7],inactive
same,outcome,[8],inactive
same,outcome,[9],inactive
same,outcome,[10],inactive
same,outcome,[11],inactive
same,outcome,[19],inactive
same,outcome,"CD40, CD40 (gene 958)",inactive
same,outcome,[13],inactive
same,outcome,[14],inactive
same,outcome,[15],inactive
same,outcome,[16],inactive
same,outcome,[17],inactive
CN(Cc1cnc2nc(N)nc(N)c2n1)c1ccc(C(=O)N[C@@H](CCC(=O)O)C(=O)O)cc1,outcome,[1],inactive
same,outcome,[2],inactive
same,outcome,[3],inactive
same,outcome,[4],inactive
same,outcome,[5],inactive
same,outcome,[18],inactive
same,outcome,[6],inactive
same,outcome,[7],inactive
same,outcome,[8],inactive
same,outcome,[9],inactive
same,outcome,[10],inactive
same,outcome,[11],inactive
same,outcome,[19],inactive
same,outcome,"CD40, CD40 (gene 958)",inactive
same,outcome,[13],inactive
same,outcome,[14],inactive
same,outcome,[15],inactive
same,outcome,[16],inactive
same,AC50,[17],0.1 µM (active)
same,outcome,[17],inactive
O=C1OC2(c3ccccc31)c1cc(I)c(O)c(I)c1Oc1c2cc(I)c(O)c1I,AC50,[1],6.04 µM (active)
same,AC50,[2],18.6 µM (active)
same,AC50,[3],7.71 µM (active)
same,AC50,[4],12 µM (active)
same,AC50,[5],5.52 µM (active)
same,AC50,[18],17.4 µM (active)
same,AC50,[6],18.4 µM (active)
same,outcome,[7],inactive
same,AC50,[8],4.82 µM (active)
same,AC50,[9],2.44 µM (active)
same,AC50,[10],3.45 µM (active)
same,AC50,[11],3.51 µM (active)
same,AC50,[12],9.05 µM (active)
same,AC50,"CD40, CD40 (gene 958)",8.71 µM (active)
same,AC50,[13],8.58 µM (active)
same,outcome,[14],inactive
same,outcome,[15],inactive
same,AC50,[16],9.13 µM (active)
same,AC50,[17],6.33 µM (active)
CS(=O)(=O)c1ccc([C@@H](CC2CCCC2)C(=O)Nc2cnccn2)cc1Cl,outcome,[1],inactive
same,outcome,[2],inactive
same,outcome,[3],inactive
same,outcome,[4],inactive
same,AC50,[5],20 µM (active)
same,outcome,[6],inactive
same,outcome,[7],inactive
same,outcome,[8],inactive
same,outcome,[9],inactive
same,outcome,[10],inactive
same,outcome,[11],inactive
same,outcome,[19],inactive
same,outcome,"CD40, CD40 (gene 958)",inactive
same,outcome,[13],inactive
same,outcome,[14],inactive
same,outcome,[15],inactive
same,outcome,[16],inactive
same,outcome,[17],inactive
